High-throughput results deposited in PubChem BioAssay by The Scripps Research Institute Molecular Screening Center.
FBW7 activator – FBW7 E3 ligase activators, primary screen, biochemical, AlphaScreen, human; normalized activity (activation), % at 26.1 µM; AlphaScreen FBW7–phospho-cyclin E peptide binding, activator screen; AID 1259310, 2017; F-box/WD repeat-containing protein 7 (Homo sapiens), Q969H0; 650,000 tested, 0.13% active; in the data active = normalized activity above about 1.9%;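 also: purified mutant Fbw7 with reduced substrate affinity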
TEAD-YAP inh – TEAD-YAP interaction inhibition, primary screen, TEAD-YAP interaction inhibitor project, luminescence, HEK-TIYL cells | inhibition, % at 9.12 µM | 640,000 tested, 1.4% active | AID 1259422, 2018 | TEAD-Gal4/YAP UAS-luciferase luminescence; in the data active = inhibition above about 32%
GPR151 activ – activators of human GPR151, primary screen, cell-based, PathHunter beta-arrestin, luminescence; 650,000 tested, 1% active; AID 1508602, 2020; PathHunter beta-arrestin GPR151 cells; activation, % at 11.2 µM; G-protein coupled receptor 151 (Homo sapiens), Q8TDV0; in the data active = activation above about 4.9%
MITF primary – MITF inhibitors, primary screen, biochemical, AlphaScreen, human; Microphthalmia-associated transcription factor (Homo sapiens), O75030; AlphaScreen MITF homodimerization, bead proximity signal; inhibition, % at 2.6 µM; 650,000 tested, 0.91% active; in the data active = inhibition above about 50%
Hits are given with their value. Compounds with a hit are over-represented: about 3.4% of the library has one in this group of screens.

For CCCOc1ccc(C2NC(=O)NC(C)=C2C(=O)OCc2ccc(OC)cc2)cc1 (stereo not given) the results were FBW7 activator inactive, TEAD-YAP inh 58, GPR151 activ inactive and MITF primary inactive.
Cc1ccc2c(c1)NC(=O)c1cc(NC(=O)c3ccccc3Br)ccc1O2 was read as FBW7 activator inactive, TEAD-YAP inh 44, GPR151 activ inactive and MITF primary inactive.
For COc1ccc(-c2c(Nc3cccc(SC)c3)c(=O)c2=O)cc1 the results were FBW7 activator inactive, TEAD-YAP inh 61, GPR151 activ inactive and MITF primary inactive.
CCOC(=O)c1cnc2c(OC)cccc2c1NCCOC was read as FBW7 activator inactive, TEAD-YAP inh 42.4, GPR151 activ inactive and MITF primary inactive.
`CCC1(CC)Cc2ccccc2-c2nc3n(c(=O)c21)CCCS3` gave FBW7 activator inactive, TEAD-YAP inh inactive, GPR151 activ inactive and MITF primary inactive.
`CC(=O)C1=C(C)N(Cc2ccccc2)C(=O)N[C@@H]1c1cccc(C(F)(F)F)c1` gave FBW7 activator inactive, GPR151 activ inactive and MITF primary inactive.
`O=C(Nc1nc(CN2CCc3ccccc3C2)cs1)c1ccc(F)cc1` gave FBW7 activator inactive, TEAD-YAP inh 32, GPR151 activ inactive and MITF primary inactive.
`COc1cccc(C(=O)C[n+]2cc(-c3ccc(F)cc3)n(C)c2N)c1` gave FBW7 activator inactive, TEAD-YAP inh 85, GPR151 activ inactive and MITF primary inactive.
O=C(O)COc1ccc(/C=C/[N+](=O)[O-])cc1Cl was read as FBW7 activator inactive, TEAD-YAP inh inactive, GPR151 activ inactive and MITF primary inactive.
For COc1ccc(C2CC(c3ccccc3OC(F)F)Nc3ncnn32)cc1 (stereo not given) the results were FBW7 activator inactive, TEAD-YAP inh inactive, GPR151 activ inactive and MITF primary inactive.
Screening COc1cc(/C=N/O)ccc1OCc1ccccc1F returned FBW7 activator inactive, TEAD-YAP inh 38, GPR151 activ inactive and MITF primary inactive.
`Cc1c(Cl)ccc(OCCN2CCNCC2)c1C` gave FBW7 activator inactive, TEAD-YAP inh inactive, GPR151 activ inactive and MITF primary inactive.
Cc1cc(C(=O)COC(=O)c2ccccc2O)c(C)n1Cc1cccs1 was read as FBW7 activator inactive, TEAD-YAP inh 89, GPR151 activ inactive and MITF primary inactive.
CC(C)(C)C(=O)NCC(c1cccs1)S(=O)(=O)c1cccs1 (stereo not given) was read as FBW7 activator inactive, TEAD-YAP inh inactive, GPR151 activ inactive and MITF primary inactive.
Screening CCCCC(=O)NC(c1cccc([N+](=O)[O-])c1)c1ccc2cccnc2c1O (stereo not given) returned FBW7 activator inactive, TEAD-YAP inh 88, GPR151 activ inactive and MITF primary 55.
`CCOc1ccc(Cl)cc1C1C2=C(CC(C)(C)CC2=O)N(C)C2=C1C(=O)CC(C)(C)C2` gave FBW7 activator inactive, TEAD-YAP inh inactive, GPR151 activ inactive and MITF primary inactive.
Screening COc1ccc(CNc2ccnc3c(-c4ccc(OC)cc4)cnn23)cc1 returned FBW7 activator inactive, TEAD-YAP inh inactive, GPR151 activ inactive and MITF primary inactive.
O=C1c2cccc3cccc(c23)C(=O)N1CCCN1CCOCC1 was read as FBW7 activator inactive, TEAD-YAP inh inactive, GPR151 activ inactive and MITF primary inactive.
Screening O=C(COc1ccccc1Cl)Nc1nccs1 returned FBW7 activator inactive, TEAD-YAP inh 91, GPR151 activ inactive and MITF primary inactive.
Screening CC1=C(C(=O)N2CCC(CCC(=O)N(C)Cc3ccccc3)CC2)OCCO1 returned FBW7 activator inactive, TEAD-YAP inh inactive, GPR151 activ inactive and MITF primary inactive.
For O=C(NC1CC1)c1ccc(-c2nc(NCc3nc4ccccc4[nH]3)c3ncn(-c4ccsc4)c3n2)cc1 the results were FBW7 activator inactive, TEAD-YAP inh 87, GPR151 activ inactive and MITF primary inactive.
Screening COc1cc(OC)cc(C2=NC3(CCC(C)CC3)NC2=O)c1 (stereo not given) returned FBW7 activator 4.2, TEAD-YAP inh inactive, GPR151 activ inactive and MITF primary inactive.
`COc1ccc(Cc2nnc(SCC(N)=O)o2)cc1` gave FBW7 activator inactive, TEAD-YAP inh inactive, GPR151 activ inactive and MITF primary inactive.
`CCN(CC)CCCNC(=O)C(=O)Nc1nc(C23CC4CC(CC(C4)C2)C3)cs1` gave FBW7 activator inactive, TEAD-YAP inh inactive, GPR151 activ inactive and MITF primary inactive.
`CC1(Cc2cccc(C#N)c2)C(=O)Nc2ccc(F)cc21` (stereo not given) gave FBW7 activator inactive, TEAD-YAP inh inactive, GPR151 activ inactive and MITF primary inactive.
